Only a selection was taken, and hits are over-represented in it overall.
Tg IFNy HTS = T. gondii growth inhibition under IFN-gamma; Toxoplasma gondii growth in IFN-gamma-treated host cells; hits give low values; activity change, negative = inhibition, % (no concentration beside the values); 3.8% of 69,000 active; AID 1259416; in the data active means activity change below about -70%, passing the limit was not always enough;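 further: host cells are HeLa cells infected with Toxoplasma gondii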
Hits are given with their value; n = inactive; ! = not confirmed by another sample.

SMILES | Tg IFNy HTS
CS(=O)(=O)c1ccc(CN2CCCC3(CCNC3)C2)cc1 (stereo unspecified) | n
CCOCc1ncn2c1CN(S(=O)(=O)c1ccc(F)cc1)CC2 | n
COc1cc(OC)cc(-c2noc(-c3nnn(Cc4nc(-c5ccccc5OC)oc4C)c3C)n2)c1 | n
COc1ccccc1N1CCN(C(=O)c2cc3cccnc3n(Cc3ccccc3)c2=O)CC1 | n
C[C@@H]1CCCCO[C@H](CN(C)S(=O)(=O)c2ccccc2)[C@H](C)CN([C@@H](C)CO)C(=O)c2cc(NC(=O)Nc3ccc4c(c3)OCO4)ccc2O1 | n
CC(C)CN1C(=O)CCc2cc(NC(=O)c3cc(F)ccc3Cl)ccc21 | n
CCN1C[C@@H]2C3(CCN(C(=O)Nc4ccccc4)CC3)CC[C@@]2(C(=O)N2CCCC2)C1 | n
Cc1cccc(N2C[C@@H]3CN(c4cccnc4)C(=O)[C@@H]3C2)n1 | n
COc1ncccc1C(=O)N1CCCC2(CC1)CNC(=O)O2 (stereo unspecified) | n
COc1ccc(NC(=O)Nc2ccc(-c3nc(-c4ccccc4)co3)cc2)cc1 | n
Cc1noc(C)c1Cn1nc(C2CCCNC2)n(-c2ccccc2)c1=O (stereo unspecified) | n
S=c1sc2ccccc2n1CCn1c(=S)sc2ccccc21 | n
COc1ccc2c3c([nH]c2c1)[C@@H](CO)N(S(C)(=O)=O)CC31CCN(CC2CCCC2)CC1 | -107
CC1Cc2ccccc2N1S(=O)(=O)c1csc(C(=O)Nc2ccccc2)c1 (stereo unspecified) | -103
O=C(c1cscn1)N1C[C@H](Oc2ncccc2F)[C@@H]2OCCC[C@@H]21 | n
CCCCC(CC)CNC(=O)CCCCCN1C(=O)c2ccccc2C1=O (stereo unspecified) | n
CC(=O)Nc1ncc(-c2cccc(C3CCCN(C(=O)OC(C)(C)C)C3)n2)s1 (stereo unspecified) | n
Cn1cnc(S(=O)(=O)N2CCC(c3csc(N)n3)CC2)c1 | n
C1CC2(CCN1)CC(COCC1CC1)N(CC1CC1)C2 (stereo unspecified) | n
Cc1ccc2[nH]c3c(=O)n(CCCN4CCN(C)CC4)cnc3c2c1 | n
Fc1cccc2c(OC3CCN(Cc4ccccc4)CC3)cc(C(F)(F)F)nc12 | -94
O=C(c1ccc(-n2cnnc2)cc1)N1C[C@H]2CC=CC[C@H]2C1 | n
Cc1n[nH]c(C)c1CCc1n[nH]c(=O)n1-c1cc(F)ccc1F | n
CCOC[C@@H]1CCC[C@]12CN(C(=O)c1sccc1C)CCO2 | n
CCN1C(=O)CCc2cc(NS(=O)(=O)c3cccc4cccnc34)ccc21 | n
SMILES | Tg IFNy HTS
CCn1ncnc1CN1CCC(c2[nH]ncc2Cc2ccccc2)CC1 | n
O=C(c1cc2cccnc2n(Cc2ccc(F)cc2)c1=O)N(Cc1ccccc1)c1ccccc1 | n
Cc1ccccc1C(=O)N1CCC(C(=O)NCCc2csc(-c3ccccc3)n2)CC1 | n
CN(C)CCNc1cn[nH]c(=O)c1Cl | n
CC(C)c1ccc(NC(=O)C2CC(=O)N(CCc3c[nH]c4ccc(Cl)cc34)C2)cc1 (stereo unspecified) | n
Cc1nc2ccc(-c3cccc4ccccc34)cc2[nH]1 | n
O=c1[nH]c2ccccc2c2oc(-c3ccccc3)nc12 | n
O=[N+]([O-])c1cc(/C=N/n2cnnc2)ccc1N1CCCC1 | -90
COc1c/c(=C2\C=c3ccccc3=N2)[nH]/c1=C\c1[nH]c(C)cc1C | -85
CO[C@H]1CN(C)C(=O)c2cc(NC(=O)c3nc4ccccc4s3)ccc2OC[C@@H](C)NC[C@@H]1C | n
COC(=O)c1c(NCCC(C)C)c2cccc(Cl)c2[nH]c1=O | -85
Cc1ccc2[nH]cc(-c3nccc(C(F)(F)F)n3)c2c1 | n
CCn1c(-c2cc(NC(=O)c3cnccn3)n[nH]2)cc2ccccc21 | n
O=C(Nc1cnc2n1CCCC2)c1cc(=O)nc2sccn12 | n
Cc1cc(-c2cc(NC3CCNCC3)nc3[nH]ccc23)c(=O)[nH]c1C | -85
COc1cc(C)c(C(c2ccc(N(C)C)cc2)c2ccc(N(C)C)cc2)cc1C | -96.7
CS(=O)(=O)N1CCC2(CC1)CN(Cc1nccs1)CCO2 | n
COc1ccc(CCC(=O)N2CCC3(CC2)Nc2ccc(Cl)cc2-n2cccc23)cc1 | -97.1
CC(C)Sc1ccccc1C(=O)NCc1ccccn1 | n
COC(=O)c1c(NCc2ccccc2)c2cccc(Cl)c2[nH]c1=O | n
O=C(NCCc1csc(-c2ccc(F)cc2)n1)C(=O)Nc1ccccc1 | n
Cc1ccc(SCCNS(C)(=O)=O)cc1 | n
COc1ccc(C(=O)Nc2ccc(-c3nc(Cn4nc(C)c(C)c4C)c(C)o3)cc2)cc1 | -92.7
CN(C)c1nc2c(c(=O)[nH]1)CCN(C(=O)C(c1ccccc1)c1ccccc1)C2 | n
O=c1[nH]c(=O)c2cc(S(=O)(=O)NCCN3CCc4ccccc43)ccc2[nH]1 | n
SMILES | Tg IFNy HTS
O=S(=O)(c1cccc2ccccc12)N1CC(c2cccnc2)C1 | n
Cc1[nH]c2ccc(CNC(=O)C3CCCN(Cc4ccco4)C3)cc2c1C (stereo unspecified) | n
N#CC(Cc1cccnc1)C(=O)Nc1ccccc1 (stereo unspecified) | n
Cc1onc(-c2ccccc2)c1C(=O)Oc1ccccc1N1CCOCC1 | n
CN1CCC2(CCN(C(=O)c3cc(C(F)(F)F)[nH]n3)CC2)C1 | n
OC1(C(F)(F)F)CC(c2nccs2)=NN1 (stereo unspecified) | n
O=C(O)C(Cc1ccc(F)cc1)c1ccccc1 (stereo unspecified) | n
Cc1nc(-c2ccc(F)cc2)sc1CCNC(=O)c1ccc(Cl)cc1 | n
O=C(c1ncoc1C1CC1)N1C[C@H]2OC(=O)N(CCCc3ccc(F)cc3)[C@H]2C1 | n
CCN(CC)c1ncnc2c1cnn2CC(=O)Nc1cccc(F)c1 | -75.0
COc1ccc(Oc2cccc(F)c2CNC(=O)c2ccc(OC)cc2)cc1 | -88.5
COc1ccc(OC)c(CN2CCN(C3CCN(C(C)C)CC3)C(CCO)C2)c1 (stereo unspecified) | n
S=c1[nH]cc(-c2ccc(Br)cc2)[nH]1 | -97
CC(=O)Oc1ccc(OC(C)=O)c2c1[C@@H]1C=C[C@H]2CC1 | n
CC(C)c1ccc(S(=O)(=O)N2CCc3c(CNc4ncccn4)nn(C)c3C2)cc1 | n
COC(=O)c1coc(CN2CCCC3(CC2)CN(C)C(=O)O3)n1 (stereo unspecified) | n
CC(C)CN1CCC2(C=C(C(=O)N3CCCC3)c3ccccc32)CC1 | n
CCCCc1ncc(-c2nccn2C(C)c2nccs2)[nH]1 (stereo unspecified) | n
O=C(CCn1nnc2ccccc21)Nc1nnc(COc2ccc(F)cc2)s1 | n
Cc1cc2c(cc1O)NC(=O)CC2c1ccc(CN(C)S(C)(=O)=O)o1 (stereo unspecified) | n
CN1c2ccc(C3=CCCCC3)cc2[C@@H]2[C@@H](CCN2C(=O)C2CCOCC2)[C@H]1CO | n
CCCCn1c(=O)cc(O)c2ccccc21 | n
Fc1ccc([C@@H]2CCNC[C@H]2COc2ccc3c(c2)OCO3)cc1 | n
Cc1c(C(=O)NCCCN2CCCCC2)oc2ccc3c(c12)C(O)CC1(CCCCC1)O3 (stereo unspecified) | n
NS(=O)(=O)c1ccc(CCC(=O)N[C@@H]2CCC(=O)N[C@H]2c2cccs2)cc1 | n
COCc1cncc2c1CCN(C(=O)c1ccncc1)C2 | -98

Screening data from PubChem BioAssay.
